PRMT1 FP inh = blocks human protein arginine methyltransferase 1; Q99873; recombinant PRMT1, activity-based probe fluorescence polarization; inhibition, % at 2.79 µM; 370,000 tested, 1.3% active;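 active means inhibition above about 21% made by adding two undisclosed values, limit read from the data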
rCAG RNA binder = r(CAG) repeat RNA binding | AID 651821 | inhibition, % at 3 µM | TO-PRO-1 dye displacement fluorescence | 370,000 tested, 1.3% active;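 active means inhibition above the plate cutoff, the mean of all test compounds on that plate plus 3 SD, cut at about 35% in these data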;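 further: 0% = DMSO alone and 100% = 100 µM mitoxantrone as full dye displacement; higher means more dye released from RNA so lower well fluorescence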
ALR H2O2 inh = human ALR oxidase inhibition via reduced H2O2. 290,000 tested, 3.8% active. purified ALR, DTT oxidation, H2O2 HRP-luminol luminescence. inhibition, % (concentration not given with the values);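 active means mean replicate inhibition above about 79%, with every replicate also reaching it, limit read from the data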
LANA-H2A inh = blocks KSHV LANA binding to histone H2A/H2B; AID 2629; Q9QR71; 320,000 tested, 0.6% active; cell-free LANA-H2A/H2B peptide, fluorescence polarization; inhibition, % (test concentration not listed); in the data active means inhibition mostly above about 10%, no sharp cut-off; inactive means mostly below about 6.7%
Rtt109 HAT inh = blocks Candida albicans Rtt109/Vps75 acetyltransferase activity | purified Rtt109/Vps75, ThioGlo CoA-SH fluorescence, 4 h | Q5AAJ8 | inhibition, % at 34.9 µM | 330,000 tested, 0.16% active;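 active means inhibition of at least 50% in every replicate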
ABHD5 PLIN5 PPI = ABHD5-PLIN5 protein interaction inhibition; Q00G26+Q8WTS1; Split G. princeps luciferase complementation, luminescence, 4 h; inhibition, % at 4 µM; 360,000 tested, 0.78% active; AID 602281;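 active means inhibition above the mean inhibition across every tested compound plus 3 SD, cut at about 22% in these data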;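 further: 0% = DMSO only wells and the 100% control is not disclosed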
Target sequence (Q00G26 whole entry, looked up): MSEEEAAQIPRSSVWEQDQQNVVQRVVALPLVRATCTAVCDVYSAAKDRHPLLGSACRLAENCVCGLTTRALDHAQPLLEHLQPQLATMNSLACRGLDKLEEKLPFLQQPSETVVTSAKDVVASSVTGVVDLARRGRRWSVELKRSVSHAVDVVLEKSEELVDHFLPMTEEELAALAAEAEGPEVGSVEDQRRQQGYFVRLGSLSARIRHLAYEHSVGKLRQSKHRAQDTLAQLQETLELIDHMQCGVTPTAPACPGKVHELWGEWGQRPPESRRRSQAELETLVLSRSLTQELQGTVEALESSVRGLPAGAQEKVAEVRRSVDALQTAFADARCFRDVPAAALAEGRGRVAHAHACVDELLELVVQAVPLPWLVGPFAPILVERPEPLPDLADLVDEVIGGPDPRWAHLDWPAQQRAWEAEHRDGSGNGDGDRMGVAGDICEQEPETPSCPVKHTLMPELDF
Target sequence (Q8WTS1 whole entry, looked up): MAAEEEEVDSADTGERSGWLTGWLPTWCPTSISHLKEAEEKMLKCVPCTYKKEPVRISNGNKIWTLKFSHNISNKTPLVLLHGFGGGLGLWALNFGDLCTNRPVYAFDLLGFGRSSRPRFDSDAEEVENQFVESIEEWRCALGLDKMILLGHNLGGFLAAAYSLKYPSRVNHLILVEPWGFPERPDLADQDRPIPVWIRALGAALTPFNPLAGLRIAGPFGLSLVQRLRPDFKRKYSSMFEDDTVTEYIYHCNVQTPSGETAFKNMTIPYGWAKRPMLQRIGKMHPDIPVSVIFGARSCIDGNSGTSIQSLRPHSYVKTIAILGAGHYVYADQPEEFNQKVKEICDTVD
rCAG binder conf = r(CAG) RNA repeat binding, confirmation | shares compounds with rCAG RNA binder | TO-PRO-1 dye displacement fluorescence | inhibition, % at 3 µM | 4,300 tested, 70% active;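 active means inhibition above a per-plate cutoff, the mean inhibition of sample wells plus 3 SD, cut at about 35% in these data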;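 further: loss of TO-PRO-1 fluorescence as compound displaces dye from 1x1 AA loop RNA; 0% = DMSO only wells and 100% = 100 µM mitoxantrone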
DNA CAG counter = disrupts DNA CAG TO-PRO-1 complex, flagging rCAG hits | inhibition, % at 3 µM | d(CAG) DNA oligo TO-PRO-1 dye displacement, fluorescence | 4,300 tested, 94% active | shares compounds with rCAG RNA binder | AID 652068;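 active means inhibition above its plate's cutoff, the mean test-well inhibition plus 3 SD, cut at about 4.8% in these data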;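 further: 0% = DNA dye mix with DMSO and 100% = 100 µM mitoxantrone; hits displace the dye from DNA and so lower well fluorescence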
dCAG dye DR = DNA CAG dye complex inhibition, dose response counter-screen | IC50, µM | DNA CAG/GTC duplex TO-PRO-1 dye displacement fluorescence | 250 tested, 20% active | shares compounds with rCAG RNA binder; in the data active means IC50 below about 10 µM
The depositor's hits bear a star; · = no result shown. Compounds with a hit are over-represented: about 5.9% of the library has one in this group of screens.

SMILES | PRMT1 FP inh | rCAG RNA binder | ALR H2O2 inh | LANA-H2A inh | Rtt109 HAT inh | ABHD5 PLIN5 PPI | rCAG binder conf | DNA CAG counter | others
CC(=O)Nc1cc(-c2ccccc2)cn2c(-c3cccc(C(C)=O)c3)cnc12 | -0.4 | 8.8 | · | · | · | 9.2 | · | ·
S=C(NCCCN1CCN(CCCNC(=S)NC2CCCCC2)CC1)NC1CCCCC1 | -3.5 | 0.4 | · | · | 6.8 | -3.8 | · | ·
Cc1ccc(C)c(OC(C)C(=O)Nc2ccc(S(=O)(=O)Nc3nccs3)cc2)c1 (stereo not drawn) | 0.5 | 54.9* | 0.8 | 10.1 | 4.9 | -20.9 | 48.1* | 18.4*
COc1ccc(S(=O)(=O)N2CCOCC2)cc1NC(=O)CN1C(=O)NC(C)(C2CC2)C1=O (stereo not drawn) | 0.8 | 4.4 | · | 0.4 | -14.9 | -8.4 | · | ·
CC1CCc2c(sc(NC(=O)/C=C/c3cccs3)c2C(=O)O)C1 (stereo not drawn) | -1.4 | 45.6* | 16.8 | -0.4 | 0.2 | -4.1 | 66.5* | 26.3*
Cc1ccc(S(=O)(=O)N2CCCN(C(=O)c3cc4ccccc4[nH]3)CC2)cc1 | -1.2 | 7.0 | · | 6.0 | -5.8 | -8.8 | · | ·
O=C(/C=C/c1cccs1)Nc1scc(-c2ccccc2)c1C(=O)O | 13.2 | 36.7* | · | · | -0.6 | 3.8 | 36.2* | 11.0*
CCNC(=O)N(C)c1c(CC)nc2ccc(C(=O)N3CCN(S(=O)(=O)CC)CC3)cn12 | 0.4 | 1.6 | · | · | · | 2.7 | · | ·
COC(=O)[C@]12C[C@H](CC(=O)N3CCCC3)C(=O)N(Cc3cccc4ccccc34)C1=C[C@H](C(C)C)O[C@@H]2C1CC1 | -0.5 | 4.7 | · | · | · | · | · | ·
Cc1cccc(N/N=C/c2ccc(C)s2)c1 | 5.9 | 13.1 | -12.1 | 5.2 | 4.8 | 1.6 | · | ·
Cc1ccc(S(=O)(=O)Nc2ccccc2NS(=O)(=O)c2ccc(C)cc2)cc1 | 1.0 | 70.7* | · | · | · | 1.4 | 55.9* | 19.8*
COc1ccccc1CCC(=O)Nc1ccc(S(=O)(=O)Nc2nccs2)cc1 | 0.3 | 36.9* | 12.1 | -47.9 | 0.4 | -3.8 | 27.5 | 9.2*
CCc1cc(=O)oc2cc(OC(C)C(=O)N3CC[C@@]4(O)CCCC[C@H]4C3)ccc12 (stereo partly drawn) | -8.8 | -4.1 | · | · | · | -0.1 | · | ·
Cc1cc(Cl)ccc1Oc1ccccc1C(=O)CC#N | 1.4 | 38.3* | 7.2 | -1.4 | 16.5 | 8.3 | 22.9 | 7.6*
Cc1cc(NS(=O)(=O)c2ccc(NC(=O)/C=C/c3ccccc3Cl)cc2)no1 | -0.1 | 71.0* | 7.1 | 0.2 | 5.0 | -3.3 | 56.3* | 22.5*
CN(c1ccc(O)cc1)c1nc(O)c(C2=c3ccccc3=NC2=O)s1 | 5.8 | 48.6* | -1.8 | 3.3 | 12.7 | -1.7 | 17.8 | 9.2*
